Experimental data published in PubChem BioAssay AID372 (MTDP, 2006).
Hit rate of the full screen: of about 100,000 compounds, about 770 (0.77%) were called active. Rule as the data show it: active = inhibition above about 50%; inactive = the rest. The list comes from a sample in which actives are over-represented; it also holds similar structures and randomly drawn compounds.

What follows are compounds tested against Gag-Pol polyprotein (Human immunodeficiency virus type 1 group M subtype B (isolate HXB2)) (UniProt P04585) (assay: RNase H inhibition, HIV 1 Gag Pol polyprotein, FRET biochemical assay, screening (AID 372)). Details: HIV-1 RT RNase H, FRET RNA/DNA substrate fluorescence; at 10 µM; active compounds read high.

Row | Structure (SMILES) | inhibition
1 | O=C(COc1ccccc1[N+](=O)[O-])Nc1ccc2oc(-c3cccc4ccccc34)nc2c1 | 13% (inactive)
2 | O=C(Nc1ccc2c(c1)C(=O)c1ccccc1C2=O)c1ccccc1 | 15% (inactive)
3 | Cc1cc(/C=C2\C(=O)NC(=S)N(c3cccc(Cl)c3)C2=O)c(C)n1-c1ccc(Cl)cc1 | 40% (inactive)
4 | CS(=O)(=O)N(Cc1ccc(Cl)cc1)c1ccc(C(=O)N2CCCC2)cc1 | 57% (active)
5 | O=C(/C=C/c1ccccc1)C1=C(O)C(=O)N(c2ccccc2)C1c1cccc([N+](=O)[O-])c1 (stereo not drawn) | 10% (inactive)
6 | COc1ccc(-n2cnc(N)c2C(=O)c2cccc([N+](=O)[O-])c2)cc1 | 1% (inactive)
7 | Cc1ccc([N+](=O)[O-])cc1-c1ccc(/C=C(\C#N)c2nc3ccccc3[nH]2)o1 | 58% (active)
8 | CCCOc1cc(C)cc2oc(=O)c(Cc3ccccc3)c(C)c12 | 56% (active)
9 | Cc1ccc(-c2ccccc2)n1-c1ccc(O)c(C(=O)O)c1 | 6% (inactive)
10 | O=C(CSc1cc(Cl)ccc1Cl)Nc1cccc(C(F)(F)F)c1 | 9% (inactive)
11 | O=C(N/N=C\c1ccc[nH]1)c1cccc2c3c([nH]c12)CCCC3 | 24% (inactive)
12 | COc1ccc2ccccc2c1/C=N/NC(=O)c1ccccc1C | 13% (inactive)
13 | COc1ccc2oc(=O)c(-c3csc(Nc4ccc(Cl)cc4)n3)cc2c1 | 57% (active)
14 | Cn1cc(/C=C2/SC(=O)N(c3ccccc3)C2=O)c2ccccc21 | 12% (inactive)
15 | COc1cccc(C2/C(=C(\O)c3ccc(Cl)cc3)C(=O)C(=O)N2CCCCCC(=O)O)c1 (stereo not drawn) | 16% (inactive)
16 | Oc1ccc(Br)cc1-c1nc(-c2ccccc2)c(-c2cccs2)[nH]1 | 9% (inactive)
17 | O=C1NC(=O)N(Cc2ccco2)C(=O)/C1=C\c1cn(Cc2cccc(F)c2)c2ccccc12 | 57% (active)
18 | CC(=O)C1=C(Nc2ccc(Br)cc2)CC(C)(O)C(C(C)=O)C1c1ccc([N+](=O)[O-])cc1 (stereo not drawn) | 4% (inactive)
19 | Cc1ccc(C(=O)OCC(=O)c2ccc(Br)cc2)cc1[N+](=O)[O-] | 0% (inactive)
20 | O=C(CCN1C(=O)/C(=C/c2ccc(Cl)cc2)SC1=S)Nc1nccs1 | 10% (inactive)
21 | CC(C)=NNC(=O)C(=O)Nc1ccc(Cl)c(Cl)c1 | 12% (inactive)
22 | Cc1ccc(NC(=O)CSc2nc3ccccc3s2)cc1C | 41% (inactive)
23 | CC(C)Nc1nc(-c2cccnc2)nc2ccccc12 | 8% (inactive)
24 | O=S(=O)(NCCSCc1ccccc1)c1ccc(Cl)cc1 | 15% (inactive)
25 | COc1ccc([N+](=O)[O-])cc1NCc1ccccc1F | 12% (inactive)
26 | O=[N+]([O-])c1cc(Cl)c(-c2ccco2)c(Cl)c1 | 57% (active)
27 | Cc1cc2nn(-c3ccccc3)nc2cc1NC(=O)c1cccc([N+](=O)[O-])c1C | 16% (inactive)
28 | COc1ccc(-n2nc3cc(C)c(NC(=O)/C=C/c4ccccc4)cc3n2)cc1 | 42% (inactive)
